Structures are written as SMILES. Screen size: about 1,900 compounds; about 390 (21%) were called active. How the calls were made is not given here. These entries were drawn from the full list.

The nature of the assay: carbachol calcium response in non-induced M3R cells, confirmation, counter-screen for RGS4 inhibitor project, cell-based, HEK293 M3R (AID 493000).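 Further: RGS4 induction absent so cells express M3R without RGS4.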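 On activity (percent): higher means more calcium signal and flags a non-specific hit.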 As to conditions: carbachol calcium Fluo-4, at 10 µM, submaximal (EC20) carbachol stimulus; hits give high values, buffer wells 0%, carbachol control wells 100%.
Regarding `O=C(O)c1ccc2c(=O)n3c(nc2c1)/C(=C/c1ccc(Cl)c([N+](=O)[O-])c1)CC3`, the activity (percent) entry is “inactive”.
As for `S=c1[nH]nc(-c2cccnc2)n1/N=C/C(Cl)=C\c1ccccc1`, the entry is “inactive”.
As for `CCc1ccc2oc(-c3ccc(N)cc3)nc2c1`, the activity (percent) is 37.5% (active).
On to `C[C@H](NC(=O)c1nc[nH]c1C(=O)NCC(=O)OC(C)(C)C)c1ccccc1`, for which the activity (percent) entry is “inactive”.
As for `Nc1ccccc1SC(C[N+](=O)[O-])c1ccccc1` (stereo not drawn), the entry is “inactive”.
Turning to `Cc1nn(C(C)C(=O)N2CCOCC2)c(=O)c2nn(-c3ccccc3)c(C)c12` (stereo not drawn), the activity (percent) entry is “inactive”.
As for `CCOC(=O)[C@@H]1[C@H]2COc3ccc(Br)cc3[C@H]2N2C(=O)N(c3ccc(Cl)cc3)C(=O)[C@@]12C`, the entry is “inactive”.
The result for `O=C1Nc2ccc(Br)cc2/C1=N/N=C/C1=C(N2CCOCC2)C(=C\c2ccccc2)/CC1` reads 31.5% (active).
The result for `O=C(NCCCc1ccccc1)C1CCC(CNc2c(N3CCCCC3)c(=O)c2=O)CC1` (stereo not drawn) reads “inactive”; that for `Cc1ccc(-c2c3c(=O)n(C)c(=O)n(C)c3cn2-n2cnnc2)cc1`, “inactive”; that for `COc1ccccc1C1C(C#N)=C(N)Oc2c1c(-c1ccccc1)nn2-c1ccccc1` (stereo not drawn), 34.5% (active).
On to `Cc1cc(-c2n[nH]c(=S)n2/N=C/C(Br)=C/c2ccccc2)n[nH]1`, for which the activity (percent) result was “inactive”.
As for `COc1cc2c(cc1O)C(SC)=NC(C)(C)C2`, the entry is “inactive”; as for `O=C1NC(c2ccc(-c3ccccc3[N+](=O)[O-])o2)C(C(=O)c2ccc(Cl)cc2)C(O)(C(F)(F)F)N1` (stereo not drawn), 38.5% (active); as for `O=C(Nc1ccccc1)OCc1cc(-c2ccc(Cl)cc2)on1`, “inactive”.
The result for `COc1ccc(/C(O)=C2/C(=O)C(=O)N(c3nc(C)c(C)s3)C2c2ccco2)cc1` (stereo not drawn) reads “inactive”; that for `COc1cc(/C=C2/C(=O)NN(c3cccc(Cl)c3)C2=O)cc(Br)c1O`, 28.5% (active).
As for `Cc1ccc(Nc2nc(N)nc(CSc3nnc(C)s3)n2)cc1`, the entry is “inactive”; as for `COc1ccc2c(c1OC)C(=O)OC2Nc1nc(-c2ccccc2)cs1` (stereo not drawn), “inactive”.
Regarding `CCn1c(O)c(N=NC2=NC(=O)CS2)c2cc(C)ccc21`, the activity (percent) entry is “inactive”.
As for `COc1ccc(C(C[N+](=O)[O-])n2nc(C)cc2C)cc1` (stereo not drawn), the entry is “inactive”; as for `CCOC(=O)C1CCN(C(c2cc3cc(C)cc(C)c3[nH]c2=O)c2nnnn2C2CCCCC2)CC1` (stereo not drawn), “inactive”; as for `COCCCNC(=S)N(CCN(C)C)Cc1cc2cc3c(cc2[nH]c1=O)OCCO3`, “inactive”.

Values taken from PubChem BioAssay AID493000 (Johns Hopkins Ion Channel Center, 2010).
